Source: PubChem BioAssay
This excerpt belongs to a sample that is enriched for hits.
HIV RNase H inh = blocks HIV-1 RNase H cleavage of RNA/DNA duplex. P04585. RT-RNase H RNA/DNA duplex cleavage, fluorescence. inhibition, % at 10 µM. 1.9% of 65,000 active. AID 565; in the data active = inhibition above about 50%
Numbers stand for hits; - = inactive.

SMILES	HIV RNase H inh
CCCCCc1nnc(NC(=O)C2CCCO2)s1 (stereo not given)	64.0
CCCCNC(=O)OCC(CC)NC(=O)OC(C)C (stereo not given)	-
O=c1nc2s/c(=C\c3ccco3)c(=O)n2nc1Cc1ccc(F)cc1	53
Cc1nc2ccc(F)cc2cc1C(=O)NC(C)C	-
COc1ccc(-n2cnnc2SCC(=O)c2cc(C)n(Cc3cccs3)c2C)cc1	-
CCOc1ccccc1N1Cc2cc(C)c(C)cc2C1	53
O=C1c2ccccc2CC1Sc1nnc(-c2ccccn2)o1 (stereo not given)	-
CCCc1nnc(NC(=O)c2c(O)c3cccc4c3n(c2=O)CCC4)s1	72
O=C(COc1ccc(Cl)cc1)Nc1ccccc1C(=O)NCc1ccco1	-
CCCCC(CCC(=O)Nc1ccccc1C(=O)OCC)C(=O)O (stereo not given)	-
CCOC(=O)c1cnc(C(C)(C)C)[nH]c1=O	-
COc1ccc(C2C(=O)N(C3CCCCC3)CC(=O)N2CCc2ccccc2)cc1OC (stereo not given)	-
CCC(C)Sc1nc2c(cnn2-c2ccc(C)c(C)c2)c(=O)[nH]1 (stereo not given)	-
Cc1ccc(-c2nc3cccnc3o2)cc1NC(=O)COc1ccc(Cl)cc1C	53
CCn1c(SCC(=O)Nc2nc3ccc(OC)cc3s2)nc2c1c(=O)n(C)c(=O)n2C	-
O=C(Nc1ccc(N2CCN(C(=O)c3ccco3)CC2)cc1)c1ccc(F)cc1	-
O=C(CSc1nnc(-c2ccc(OC(F)F)cc2)o1)NC(=O)NCc1ccco1	-
N#CCSc1nc2scc(-c3cccs3)c2c(=O)n1CCc1ccccc1	-
C=CCNc1nc(-c2c(C)nc3sccn23)cs1	-
Cc1cc(/N=C/C=C2\N(C)c3ccccc3C2(C)C)n(CCC#N)n1	-
COC(=O)c1cc(NC2c3ncccc3C(=O)N2Cc2ccccc2)cc(C(=O)OC)c1 (stereo not given)	-
Cc1nnc(NC(=O)c2ccc(-c3cccc(C(F)(F)F)c3)o2)s1	57.0
C1CNCCNCCNCCN1	-
c1ccc(-c2nn3c(C4CCCCC4)nnc3s2)cc1	-
O=C(Nc1nnc(C2CC2)o1)c1ccc(S(=O)(=O)N2CCCc3ccccc32)cc1	-
SMILES	HIV RNase H inh
Cn1c(CCNC(=O)c2ccco2)nc2cc(NS(=O)(=O)c3ccc(Cl)cc3)ccc21	-
O=C(CCS(=O)(=O)Cc1ccccc1)NCC1CCCO1 (stereo not given)	-
CC(CCc1ccco1)NC(=O)Cn1ncc2c1-c1ccccc1OC2 (stereo not given)	-
COc1ccc(OC)c(N=c2oc3c(OC)cccc3cc2C(=O)NCc2ccco2)c1	88.1
COc1ccc(OC)c(N2Cc3cc(C)c(C)cc3C2)c1	62
CCOC(=O)C(NC(C)=O)C(OC(C)=O)c1cccc(N(CCO)CCO)c1 (stereo not given)	-
N#Cc1ccc(COC(=O)c2ccc3c(=O)[nH]c(CN4CCOCC4)nc3c2)cc1	-
CC(=O)Nc1nc2c(F)cccc2s1	-
Cc1nnc(NC(=O)NCN2C(=O)C3C4C=CC(C4)C3C2=O)s1 (stereo not given)	-
Cc1nn(Cc2ccccc2)c(N)c1-c1ccccc1	-
O=C(NCc1ccccn1)c1cn(CCc2ccccc2)nn1	68
CSc1nc2c(c(=O)[nH]1)C(c1cccs1)C1=C(CCCC1=O)N2 (stereo not given)	-
Cc1ccc2oc(-c3ccc(NC(=O)c4cccnc4)cc3)nc2c1	-
Cc1c(NC(=O)OCCNC(=O)Nc2ccccc2)sc(=S)n1C	-
Cc1ccc(SCc2cn3c(C)csc3n2)cc1	-
COc1ccc(N2CCN(Cc3cc(=O)oc4ccc(Cl)cc34)CC2)cc1	-
CCOc1ccccc1N1CCN(S(=O)(=O)c2cccc3nsnc23)CC1	-
N#CC1=C(N)Oc2cc(O)ccc2C1c1cccs1 (stereo not given)	-
O=C1NCCCc2c1oc1ccc(O)cc21	-
CCOc1ccc2cc(C#N)c(SCC(=O)N3CCC(C)CC3)nc2c1	-
CCOc1ccc(NC(=O)COC(=O)c2cccnc2)cc1	-
CCOC(=O)CCS(=O)(=O)c1nc(-c2ccccc2)cc(C(F)(F)F)n1	-
O=C(CCN1C(=O)c2ccccc2C1=O)Nc1ccc(F)cc1	-
COc1cccc(-c2nnc(NC(=O)c3ccc(S(=O)(=O)N4CCOCC4)cc3)o2)c1	-
O=c1c2ccccc2nnn1CSc1nnc(-c2cccs2)n1Cc1ccccc1	-
SMILES	HIV RNase H inh
Cc1nc(=O)c(-c2ccccc2)c(C)n1-c1ccc(O)c(C(=O)O)c1	-
Cc1onc(-c2c(F)cccc2Cl)c1C(=O)NCc1ccccn1	-
COc1c(Cl)cc(Cl)cc1/C=N/n1cnnc1	-
CCOCCn1c(SCC(=O)OCc2ccccc2)nc2c1c(=O)[nH]c(=O)n2C	86
CCOC(=O)c1sc(=S)n(C)c1N	-
COc1cccc(-c2nnc3sc(C4CCCCC4)nn23)c1	-
Cc1nc2scc(-c3ccccc3)c2c(=O)n1N	-
COc1ccc(OC)c(C2C(C(N)=O)=C(C)Nc3nc(CCCO)nn32)c1 (stereo not given)	-
Cc1ccc(S(=O)(=O)Nc2ccc3oc(=O)sc3c2)c(C)c1	60
CC(C)Cn1c(Br)nc2c1c(=O)n(CCC#N)c(=O)n2C	-
COc1cccc(-c2nnc(SCC(=O)Nc3ccc4c(c3)OCCO4)n2Cc2ccco2)c1	-
Cc1ccc2cc3cc(C(=O)NCc4ccco4)oc3nc2c1	51
O=C(CSc1nc2ncccc2[nH]1)c1ccc(F)cc1	-
Cn1c(=O)n(CCc2ccccc2)c(=O)c2c1nc1n2CCCN1c1ccc(F)cc1	-
COc1ccc(CC(=O)Nc2ccc(-c3nc4cc(C)ccc4o3)c(O)c2)cc1OC	-
COc1cc(C(=O)Nc2ccc(OCC(=O)O)cc2)cc(OC)c1OC	-
CCCCOc1ccccc1NC(=O)CC1Nc2ccccc2NC1=O (stereo not given)	69
CCOC(=O)COn1c(=O)c(-c2ccc(OC)c(OC)c2)[n+]([O-])c2ccccc21	-
CCn1c(COc2ccc3c(c2)CCCC3)nnc1SCC(=O)Nc1nccs1	62
C=CCn1c(=O)c2ccccc2n2c(SCc3c(C(=O)OCC)oc4ccccc34)nnc12	-
COc1ccc(-c2nnc(SCC(=O)c3cc(C)n(Cc4cccs4)c3C)o2)cc1	58
CCCn1c(C)cc(=O)c2cc(NC(=O)c3ccccn3)ccc21	-
CCOC(=O)c1cn(CC(=O)Nc2ccc3c(c2)OCCO3)nn1	-
O=c1cc(CN2CCN(c3ccccc3)CC2)c2c(ccc3ccccc32)o1	-
COc1ccccc1-c1nnc2n1N=C(C(C)(C)C)CS2	-
SMILES	HIV RNase H inh
Cc1cc(C)cc(OCC(=O)Nc2ccccc2C(=O)NCc2ccco2)c1	60
O=C(CSc1nnc(C2CC2)n1Cc1ccccc1)N1CCN(S(=O)(=O)c2ccccc2)CC1	-
CCOC(=O)c1cc2sccc2n1CC(=O)c1ccc2c(c1)OCCO2	-
Cc1cc2c(cc(C(=O)NCc3cccnc3)n2Cc2ccc(Cl)cc2)o1	-
O=C(N1CCN(CCO)CC1)N1c2ccccc2C=Cc2ccccc21	-
CC(C(=O)N1c2ccc(F)cc2CCC1C)N1C(=O)c2ccccc2C1=O (stereo not given)	-
CCn1c(SCC(=O)Nc2cccc(C(C)=O)c2)nnc1C(C)C	-
O=C1C(=O)N(CCCn2ccnc2)C(c2cccnc2)/C1=C(/O)c1ccc(Cl)cc1 (stereo not given)	-
CCOC(=O)c1c(NC(=O)CC)sc(C(C)=O)c1C	-
Cc1ccc(S(=O)(=O)NCCC(=O)NC2CCCC2)cc1	-
